± gives the standard deviation.
Columns and labels:
Details in all cases: modulator concentration 10 µM
[1] = system: RAW-Dual (murine macrophage reporter line); assay: NF-kB reporter (SEAP) activity fold change vs agonist alone; higher = enhanced NF-kB activity
In short: (§1)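 In 384-well plates holding 50 000 RAW-Dual murine macrophage reporter cells per well, compound at 10 μM final was pre-incubated for 1 hour at 37 °C, after which a PRR agonist was added overnight. Supernatant SEAP read with QUANTI-Blue at 620 nm absorbance reported NF-κB, and Lucia luciferase read with QUANTI-Luc luminescence reported IRF. Fold change values come from dividing each reporter signal by the mean of agonist-only control wells on the same plate, averaged over replicate plates with propagated errors.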

[2] = system: RAW-Dual (murine macrophage reporter line); assay: IRF reporter (Lucia luciferase) activity fold change vs agonist alone; higher = enhanced IRF activity
In short: as §1

[3] = system: RAW-Dual (murine macrophage reporter line); assay: viability score (confluency relative to resting cells, overnight) (fraction); higher = more viable, active = viable (0.7 or more)
In short: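 In 384-well plates, RAW-Dual macrophages received compound at a final 10 μM overnight. Two confluency masks were then made with IncuCyte software from IncuCyte images of all imaged wells. The viability score is defined as confluency relative to resting cells. Passing the cutoff required both masks to lie above 70% of resting cells.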

[4] = agonist: CpG ODN 1826 0.5 ug/mL

Compound	NF-kB reporter [1, 4]	NF-kB reporter ([1]; agonist: LPS 0.1 ug/mL)	NF-kB reporter ([1]; agonist: MPLA […])	IRF reporter ([2]; agonist: 3'3'-cGAMP 10 ug/mL)	IRF reporter ([2]; agonist: LPS 0.1 ug/mL)	IRF reporter ([2]; agonist: MPLA […])	viability score [3]
Oc1ccc(N=Cc2ccccc2)cc1	1.38 ± 0.18	1.2 ± 0.079	2.67 ± 0.18	0.605 ± 0.037	0.924 ± 0.082	1.58 ± 0.35	0.988 (active)
CNC1CCCN(c2c(F)cc3c(=O)c(C(=O)O)cn(C4CC4)c3c2OC)C1 (stereo unspecified)	0.783 ± 0.095	0.821 ± 0.04	1.12 ± 0.16	1.02 ± 0.048	1.35 ± 0.094	1.43 ± 0.14	0.999 (active)
Cl.Nc1c(Br)cc(Br)cc1CNC1CCC(O)CC1 (stereo unspecified)	0.911 ± 0.074	0.95 ± 0.1	1.04 ± 0.03	0.908 ± 0.065	0.94 ± 0.096	0.999 ± 0.079	0.998 (active)
CC1(C)Cc2c(sc3nc(SCC(N)=O)n(CCc4ccccc4)c(=O)c23)CO1	0.815 ± 0.07	0.814 ± 0.054	0.927 ± 0.1	1.02 ± 0.054	1.24 ± 0.084	1.3 ± 0.11	1.01 (active)
S=C(NCCN1CCCCC1)NCc1ccccc1	0.962 ± 0.14	1 ± 0.055	0.99 ± 0.12	1.01 ± 0.035	1.33 ± 0.14	1.22 ± 0.12	1.01 (active)
O=C1NC(=O)[C@@H](c2cn3c4c(cccc24)CCC3)[C@@H]1c1c[nH]c2ccccc12	1.1 ± 0.051	1.02 ± 0.17	1.12 ± 0.13	0.971 ± 0.058	0.921 ± 0.18	0.948 ± 0.27	1.01 (active)
O=C(NCCNC(=O)c1ccccc1Cl)c1ccc(NC(=O)C2CC2)cc1	0.924 ± 0.04	1.01 ± 0.084	1.67 ± 0.56	1.02 ± 0.052	1.36 ± 0.25	1.69 ± 0.5	0.98 (active)
CC(=O)N1CC(C(=O)Nc2ccc(Br)c(C)c2)C1	1.05 ± 0.071	0.996 ± 0.082	0.973 ± 0.053	0.988 ± 0.035	1.03 ± 0.048	0.909 ± 0.089	0.997 (active)
Cc1cccc(C(C)C)c1NC(=O)c1ccccc1Br	0.951 ± 0.16	0.956 ± 0.085	0.953 ± 0.074	0.988 ± 0.044	1.28 ± 0.23	1.14 ± 0.12	0.971 (active)
CC(C)c1ccccc1NS(=O)(=O)c1ccccc1	0.866 ± 0.072	0.766 ± 0.039	1.05 ± 0.11	1.08 ± 0.066	1.4 ± 0.089	1.53 ± 0.16	0.857 (active)
CC(O)(CNC(=O)CSc1ccc(F)cc1)c1ccc(-c2ccccc2)cc1 (stereo unspecified)	1.02 ± 0.067	0.973 ± 0.092	0.935 ± 0.038	0.685 ± 0.049	1.11 ± 0.072	0.921 ± 0.1	0.992 (active)
O=S1(=O)N=C(Oc2ccc3ccccc3c2)c2ccccc21	0.889 ± 0.15	1.23 ± 0.1	1.22 ± 0.21	0.91 ± 0.063	0.942 ± 0.14	0.991 ± 0.11	0.992 (active)
CN(C)CC/C=C1/c2ccccc2COc2ccc(CC(=O)O)cc21.Cl	1.35 ± 0.26	1.22 ± 0.36	1.66 ± 0.75	0.953 ± 0.039	1.42 ± 0.17	1.2 ± 0.094	0.992 (active)
